{"source": "PubChem BioAssay (NCATS)", "key": {"[1]": {"molecular_target": "Cytochrome P450 2D6 (Homo sapiens) (UniProt P10635)", "sequence (P10635 whole entry, looked up)": "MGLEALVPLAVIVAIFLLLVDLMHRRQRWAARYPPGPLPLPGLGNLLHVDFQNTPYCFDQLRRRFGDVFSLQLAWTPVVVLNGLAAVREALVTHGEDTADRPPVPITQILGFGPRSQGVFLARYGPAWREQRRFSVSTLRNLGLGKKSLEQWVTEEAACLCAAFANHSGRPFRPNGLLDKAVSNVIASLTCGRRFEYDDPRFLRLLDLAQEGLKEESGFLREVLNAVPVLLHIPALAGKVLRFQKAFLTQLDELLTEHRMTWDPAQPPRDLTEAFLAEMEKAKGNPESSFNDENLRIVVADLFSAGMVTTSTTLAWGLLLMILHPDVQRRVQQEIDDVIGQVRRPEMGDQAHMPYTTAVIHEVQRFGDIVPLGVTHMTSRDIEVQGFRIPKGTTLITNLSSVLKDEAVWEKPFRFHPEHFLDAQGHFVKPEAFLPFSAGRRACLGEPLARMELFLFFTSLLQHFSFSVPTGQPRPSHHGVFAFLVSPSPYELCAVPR", "assay": "Cytochrome P450 family 2 subfamily D member 6 (CYP2D6) small molecule antagonists: luciferase biochemical (cell-free) qHTS assay (AID 1645840; active = well fitted curve in the direction sought with a large enough effect in the repeat runs; an effect the other way counts as inactive or inconclusive; also: nearly all actives have a fitted effect of over 55% in size; also: potency is read from the fitted curve at half-maximal effect)", "summary_of_the_method": "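P450-Glo luminescent screen: recombinant CYP2D6 enzyme–proluciferin substrate mix preincubated with compound 10 min at room temperature, then NADPH regeneration added for 1 h at room temperature. Detection reagent added for 20 min; luciferin light read as relative luminescence units.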"}, "[2]": {"test_system": "CASKI", "assay": "Primary qHTS to identify gynecologic anti-cancer compounds using libraries of approved drugs and bioactive compounds (AID 1345084); also: nearly all actives have a fitted effect of over 55% in size; also: potency is read from the fitted curve at half-maximal effect", "conditions": "Gynecologic cancer cell panel viability, ATPlite luminescence, 48 h; series mostly up to 57.5 µM", "summary_of_the_method": "(§1)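 Five-point cytotoxicity, 48 h drug exposure at 37 C, 5% CO2, on cells seeded 16 h beforehand. ATP content read by ATPlite luminescence.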"}, "[3]": {"test_system": "Zika virus NS2B-NS3 protease (unlinked complex)", "assay": "Primary screen GU Rhodamine qHTS for Zika virus inhibitors: Unlinked NS2B-NS3 protease assay (AID 1347159)", "summary_of_the_method": "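A qHTS format was used, with compound concentrations ranging up to 114 microM. Each compound was preincubated with 25 nM NS2B-NS3 protease, and the substrate was then added at 1.5 microM. Curves were fitted with a 4-parameter Hill model.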"}, "[4]": {"test_system": "SKOV3", "assay": "Primary qHTS to identify gynecologic anti-cancer compounds using libraries of approved drugs and bioactive compounds (AID 1345084)", "conditions": "Gynecologic cancer cell panel viability, ATPlite luminescence, 48 h; series mostly up to 57.5 µM", "summary_of_the_method": "as §1"}, "[5]": {"molecular_target": "Cytochrome P450 2C9 (Homo sapiens) (UniProt P11712)", "sequence (P11712 whole entry, looked up)": "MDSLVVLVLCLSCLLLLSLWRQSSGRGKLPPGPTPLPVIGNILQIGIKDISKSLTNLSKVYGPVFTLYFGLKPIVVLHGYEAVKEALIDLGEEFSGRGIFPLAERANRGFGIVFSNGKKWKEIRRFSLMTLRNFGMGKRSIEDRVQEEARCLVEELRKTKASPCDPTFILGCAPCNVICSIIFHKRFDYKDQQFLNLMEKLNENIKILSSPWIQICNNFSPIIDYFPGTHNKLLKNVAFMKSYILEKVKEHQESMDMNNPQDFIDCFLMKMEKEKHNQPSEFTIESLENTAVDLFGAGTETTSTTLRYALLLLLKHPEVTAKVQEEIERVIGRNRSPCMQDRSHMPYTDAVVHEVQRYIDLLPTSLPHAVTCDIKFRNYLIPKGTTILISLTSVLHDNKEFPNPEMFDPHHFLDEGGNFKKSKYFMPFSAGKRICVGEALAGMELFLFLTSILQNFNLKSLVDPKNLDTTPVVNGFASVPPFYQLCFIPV", "assay": "Cytochrome P450 family 2 subfamily C member 9 (CYP2C9) small molecule antagonists: luciferase biochemical (cell-free) qHTS assay (AID 1645842; active = well fitted curve in the direction sought with a large enough effect in the repeat runs; an effect the other way counts as inactive or inconclusive)", "summary_of_the_method": "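Luminescence, after 20 min with luciferin detection reagent, reflected CYP2C9 turnover during a 1 h NADPH-driven reaction at 37C. Enzyme-substrate mix contained 0.4% bovine serum albumin and was preincubated with compound 10 min at room temperature.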"}, "[6]": {"assay": "Primary fluorescence-based thiol-reactive (MSTI) qHTS assay for identification of artifact compounds. (AID 1845221)", "summary_of_the_method": "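Thiol-reactive compounds detected by quenching of 4 uM MSTI fluorescence (525/598 nm) after 1 h room-temperature dark incubation in PBS pH 7.4, 2% DMSO. qHTS titration; percent inhibition Hill-fitted against Acetyl-MSTI/MSTI controls.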"}, "[7]": {"test_system": "C33A", "assay": "Primary qHTS to identify gynecologic anti-cancer compounds using libraries of approved drugs and bioactive compounds (AID 1345084)", "conditions": "Gynecologic cancer cell panel viability, ATPlite luminescence, 48 h; series mostly up to 57.5 µM", "summary_of_the_method": "as §1"}, "[8]": {"test_system": "PA-1", "assay": "Primary qHTS to identify gynecologic anti-cancer compounds using libraries of approved drugs and bioactive compounds (AID 1345084)", "conditions": "Gynecologic cancer cell panel viability, ATPlite luminescence, 48 h; series mostly up to 57.5 µM", "summary_of_the_method": "as §1"}, "[9]": {"test_system": "CAOV3", "assay": "Primary qHTS to identify gynecologic anti-cancer compounds using libraries of approved drugs and bioactive compounds (AID 1345084)", "conditions": "Gynecologic cancer cell panel viability, ATPlite luminescence, 48 h; series mostly up to 57.5 µM", "summary_of_the_method": "as §1"}, "[10]": {"assay": "qHTS to identify inhibitors of the type 1 interferon - major histocompatibility complex class I in skeletal muscle: primary screen against the NCATS Mechanism Interrogation Plate v5.0 (MIPE) Libary (AID 1347411)", "summary_of_the_method": "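Immortalized human C25cl48 myoblasts with HiBit knocked into endogenous HLA-B*08:01 were stimulated with 4.0 ng/ml IFN-beta and exposed to compounds (11-point 1:3 titration, top 46 uM final) for 24 hrs at 37 C; HiBiT lytic luminescence measured.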"}, "[11]": {"molecular_target": "Catechol O-methyltransferase (Homo sapiens) (UniProt P21964)", "sequence (P21964 whole entry, looked up)": "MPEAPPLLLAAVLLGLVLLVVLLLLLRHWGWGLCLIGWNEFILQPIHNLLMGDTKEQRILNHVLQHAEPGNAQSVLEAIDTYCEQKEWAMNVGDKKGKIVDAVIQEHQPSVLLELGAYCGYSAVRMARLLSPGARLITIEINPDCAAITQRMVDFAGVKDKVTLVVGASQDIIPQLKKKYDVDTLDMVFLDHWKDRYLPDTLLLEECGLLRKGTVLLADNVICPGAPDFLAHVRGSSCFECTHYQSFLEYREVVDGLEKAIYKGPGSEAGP", "assay": "Confirmatory Screen for Target Class Profiling of Small Molecule Inhibitors of Methyltransferases (AID 1745852)", "conditions": "MTase-Glo luminescence, SAH detection, recombinant enzyme; measured here: COMT max response; stronger effect = lower value"}, "[12]": {"molecular_target": "Guanidinoacetate N-methyltransferase (Homo sapiens) (UniProt Q14353)", "assay": "Confirmatory Screen for Target Class Profiling of Small Molecule Inhibitors of Methyltransferases (AID 1745852)", "conditions": "activity change, negative = inhibition: at 57.3 µM (top of the series) unless noted"}, "[13]": {"molecular_target": "Nicotinamide N-methyltransferase (Homo sapiens) (UniProt P40261)", "sequence (P40261 whole entry, looked up)": "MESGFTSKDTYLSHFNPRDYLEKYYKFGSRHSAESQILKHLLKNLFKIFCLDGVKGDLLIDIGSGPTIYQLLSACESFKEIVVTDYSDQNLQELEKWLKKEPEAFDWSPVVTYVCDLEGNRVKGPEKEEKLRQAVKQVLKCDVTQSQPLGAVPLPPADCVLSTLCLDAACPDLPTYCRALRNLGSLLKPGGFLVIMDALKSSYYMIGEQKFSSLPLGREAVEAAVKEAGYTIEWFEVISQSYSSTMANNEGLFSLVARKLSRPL", "assay": "Confirmatory Screen for Target Class Profiling of Small Molecule Inhibitors of Methyltransferases (AID 1745852)", "conditions": "MTase-Glo luminescence, SAH detection, recombinant enzyme; measured here: NNMT max response; stronger effect = lower value"}, "[14]": {"molecular_target": "Phenylethanolamine N-methyltransferase (Homo sapiens) (UniProt P11086)", "sequence (P11086 whole entry, looked up)": "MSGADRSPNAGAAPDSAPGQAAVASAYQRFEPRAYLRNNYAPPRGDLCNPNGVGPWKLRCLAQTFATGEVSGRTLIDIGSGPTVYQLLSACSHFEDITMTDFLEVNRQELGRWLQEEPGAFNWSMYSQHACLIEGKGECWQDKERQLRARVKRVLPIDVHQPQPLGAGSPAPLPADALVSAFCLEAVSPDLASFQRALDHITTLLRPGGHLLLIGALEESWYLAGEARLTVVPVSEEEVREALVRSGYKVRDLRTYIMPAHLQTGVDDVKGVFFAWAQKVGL", "assay": "Confirmatory Screen for Target Class Profiling of Small Molecule Inhibitors of Methyltransferases (AID 1745852)", "conditions": "MTase-Glo luminescence, SAH detection, recombinant enzyme; measured here: PNMT max response; stronger effect = lower value"}}, "note": "Inconclusive results are not listed. Where a call stands in place of a potency, no number is given. Calls of active or inactive are those of the source. Unless noted, calls follow the shape of the dose curve; as a rule, active = well fitted curve in the direction sought with a large enough effect; inconclusive = small, poorly fitted or top-dose-only effect, or another doubt; inactive = no such curve, though single readings can be large; an effect the other way counts as inactive or inconclusive."}
{"smiles": "COc1ccc(NC(=O)N2CCc3c2ccc2ccccc32)cc1N1CCN(C)CC1", "values": [{"measurement": "Potency", "setting": "[1]", "result": "19 µM (active)"}, {"measurement": "Potency", "setting": "[2]", "result": "inactive"}]}
{"smiles": "C=C(C)C(=O)O[C@H]1[C@H]2C(=C)C(=O)O[C@@H]2C[C@@H](C)[C@@H]2O[C@@H]2C(=O)[C@](C)(O)[C@@H]1OC(C)=O", "values": [{"measurement": "Potency", "setting": "[3]", "result": "inactive"}, {"measurement": "Potency", "setting": "[4]", "result": "2.51 µM (active)"}]}
{"smiles": "CCOc1ccc(-c2nc(-c3cccc4c3CCC4NCCO)no2)cc1OCC", "note": "(stereo not given)", "values": [{"measurement": "Potency", "setting": "[3]", "result": "inactive"}, {"measurement": "Potency", "setting": "[1]", "result": "inactive"}, {"measurement": "Potency", "setting": "[5]", "result": "inactive"}, {"measurement": "Potency", "setting": "[6]", "result": "inactive"}, {"measurement": "Potency", "setting": "[7]", "result": "inactive"}, {"measurement": "Potency", "setting": "[2]", "result": "inactive"}, {"measurement": "Potency", "setting": "[8]", "result": "inactive"}]}
{"smiles": "CC[C@@H](C)[C@H]1C(=O)O[C@H](C(C)C)C(=O)N(C)[C@@H](C(C)C)C(=O)O[C@H](C(C)C)C(=O)N(C)[C@@H](C(C)C)C(=O)O[C@H](CC(C)C)C(=O)N1C", "values": [{"measurement": "Potency", "setting": "[3]", "result": "inactive"}, {"measurement": "Potency", "setting": "[6]", "result": "inactive"}]}
{"smiles": "N#Cc1cccc(C#N)c1-c1nc2c3ccccc3c3cc(Cl)ccc3c2[nH]1", "values": [{"measurement": "Potency", "setting": "[3]", "result": "inactive"}, {"measurement": "Potency", "setting": "[6]", "result": "inactive"}, {"measurement": "Potency", "setting": "[9]", "result": "inactive"}, {"measurement": "Potency", "setting": "[2]", "result": "inactive"}, {"measurement": "Potency", "setting": "[8]", "result": "inactive"}]}
{"smiles": "COc1ccc(-c2cc(C(O)C3CCCCN3)c3ccccc3n2)cc1", "note": "(stereo not given)", "values": [{"measurement": "Potency", "setting": "[3]", "result": "inactive"}, {"measurement": "Potency", "setting": "[5]", "result": "10.7 µM (active)"}, {"measurement": "Potency", "setting": "[4]", "result": "28.2 µM (active)"}]}
{"smiles": "C=C1C(=O)O[C@H]2[C@H]1[C@@H](OC(=O)/C(C)=C\\C)C[C@]1(C)O[C@@H]1[C@H]1O[C@H]1C(=C)[C@H]2O", "values": [{"measurement": "Potency", "setting": "[3]", "result": "inactive"}, {"measurement": "Potency", "setting": "[6]", "result": "inactive"}, {"measurement": "Potency", "setting": "[8]", "result": "12.6 µM (active)"}]}
{"smiles": "C=CC(=O)Nc1cccc(Nc2nc(Nc3ccc(Oc4ccnc(C(=O)NC)c4)cc3)ncc2F)c1", "values": [{"measurement": "Potency", "setting": "[10]", "result": "18.6 µM (active)"}, {"measurement": "Potency", "setting": "[5]", "result": "1.51 µM (active)"}, {"measurement": "activity", "setting": "[11]", "result": -5.97, "unit": "%"}, {"measurement": "activity change, negative = inhibition", "setting": "[12]", "result": -5.15, "unit": "%"}, {"measurement": "activity", "setting": "[13]", "result": -53.4, "unit": "%"}, {"measurement": "activity", "setting": "[14]", "result": -10.6, "unit": "%"}, {"measurement": "Potency", "setting": "[6]", "result": "inactive"}, {"measurement": "Potency", "setting": "[7]", "result": "inactive"}, {"measurement": "Potency", "setting": "[2]", "result": "inactive"}]}
{"smiles": "CCOP(=O)(Cc1ccc(C(=O)Nc2ccc(Br)cc2C#N)cc1)OCC", "values": [{"measurement": "Potency", "setting": "[6]", "result": "inactive"}, {"measurement": "Potency", "setting": "[9]", "result": "inactive"}, {"measurement": "Potency", "setting": "[2]", "result": "inactive"}, {"measurement": "Potency", "setting": "[8]", "result": "inactive"}]}
{"smiles": "COc1cc2nc(N3CCN(C)CC3)nc(NC3CCN(Cc4ccccc4)CC3)c2cc1OC", "values": [{"measurement": "activity", "setting": "[11]", "result": -1.25, "unit": "%"}, {"measurement": "activity change, negative = inhibition", "setting": "[12]", "result": 9.72, "unit": "%"}, {"measurement": "activity", "setting": "[13]", "result": -9.04, "unit": "%"}, {"measurement": "activity", "setting": "[14]", "result": 0.903, "unit": "%"}, {"measurement": "Potency", "setting": "[7]", "result": "inactive"}]}
{"smiles": "COc1cc(N2CCN(C)CC2)ccc1Nc1nccc(-c2cn(C)c3cnccc23)n1", "values": [{"measurement": "Potency", "setting": "[3]", "result": "inactive"}, {"measurement": "Potency", "setting": "[1]", "result": "inactive"}, {"measurement": "Potency", "setting": "[5]", "result": "inactive"}, {"measurement": "Potency", "setting": "[4]", "result": "12.6 µM (active)"}]}
{"smiles": "O=C(O)c1ccc(O)c2ncc(N3CCCN(CCc4cccc5ccccc45)CC3)cc12", "values": [{"measurement": "activity", "setting": "[11]", "result": 15.8, "unit": "%"}, {"measurement": "activity change, negative = inhibition", "setting": "[12]", "result": 8.48, "unit": "%"}, {"measurement": "activity", "setting": "[13]", "result": -19.7, "unit": "%"}, {"measurement": "activity", "setting": "[14]", "result": -64.3, "unit": "%"}, {"measurement": "Potency", "setting": "[2]", "result": "inactive"}]}
{"smiles": "FC(F)(F)c1ccc(CNc2ccc(Cc3c[nH]c4ncccc34)cn2)cc1", "values": [{"measurement": "Potency", "setting": "[3]", "result": "inactive"}, {"measurement": "Potency", "setting": "[1]", "result": "0.19 µM (active)"}, {"measurement": "Potency", "setting": "[5]", "result": "1.2 µM (active)"}, {"measurement": "Potency", "setting": "[6]", "result": "inactive"}]}
{"smiles": "COc1ccccc1-c1c[nH]c2ncc(-c3cncc(C(=O)N(C)C)c3)cc12", "values": [{"measurement": "Potency", "setting": "[3]", "result": "inactive"}, {"measurement": "Potency", "setting": "[5]", "result": "3.38 µM (active)"}, {"measurement": "Potency", "setting": "[6]", "result": "inactive"}, {"measurement": "Potency", "setting": "[7]", "result": "inactive"}, {"measurement": "Potency", "setting": "[2]", "result": "inactive"}, {"measurement": "Potency", "setting": "[8]", "result": "31.6 µM (active)"}]}
{"smiles": "COC1CC(=O)C23C(=O)NC(CC(C)C)C2C(C)C(C)=CC3/C=C(\\C)CCC(O)C1O", "note": "(stereo not given)", "values": [{"measurement": "Potency", "setting": "[3]", "result": "inactive"}, {"measurement": "Potency", "setting": "[6]", "result": "inactive"}, {"measurement": "Potency", "setting": "[2]", "result": "inactive"}, {"measurement": "Potency", "setting": "[4]", "result": "inactive"}]}
{"smiles": "CCCc1c(C(C)C)nc(C(C)C)c([C@@H](C)O)c1-c1ccc(F)cc1O", "values": [{"measurement": "Potency", "setting": "[3]", "result": "14.1 µM (active)"}, {"measurement": "Potency", "setting": "[1]", "result": "2.39 µM (active)"}, {"measurement": "Potency", "setting": "[5]", "result": "4.77 µM (active)"}, {"measurement": "Potency", "setting": "[6]", "result": "inactive"}, {"measurement": "Potency", "setting": "[2]", "result": "inactive"}, {"measurement": "Potency", "setting": "[8]", "result": "inactive"}]}
{"smiles": "N#Cc1ccc(-c2ccc(NC(=O)Nc3ccc(-c4ccnc5nc[nH]c45)cc3)cc2)cc1", "values": [{"measurement": "Potency", "setting": "[7]", "result": "5.01 µM (active)"}]}
{"smiles": "Fc1ccc(C2CCNC[C@H]2COc2ccc3c(c2)OCO3)cc1", "note": "(stereo not given in full)", "values": [{"measurement": "Potency", "setting": "[3]", "result": "inactive"}, {"measurement": "Potency", "setting": "[6]", "result": "inactive"}, {"measurement": "Potency", "setting": "[8]", "result": "inactive"}]}
